Experimental data published in paper PMC7862700, “An all-to-all approach to the identification of sequence-specific readers for epigenetic DNA modifications on cytosine”.

Key:
Experiment in all cases: DAPPL (digital affinity profiling via proximity ligation, sequencing); 10 mM Tris-HCl pH 7.5, 50 mM NaCl, 1 mM DTT, 4% glycerol, room temperature, 30 min; GST-TFs on glutathione beads, 16-mer random dsDNA library, 0.1% formaldehyde crosslink after washing; high values mean tight binding
Details in all cases: protein: recombinant; tags: N-terminal GST; dsDNA, one strand shown
FLI1 = target: T1, FLI1 (Homo sapiens, UniProt Q01543 1-452)
T1 sequence: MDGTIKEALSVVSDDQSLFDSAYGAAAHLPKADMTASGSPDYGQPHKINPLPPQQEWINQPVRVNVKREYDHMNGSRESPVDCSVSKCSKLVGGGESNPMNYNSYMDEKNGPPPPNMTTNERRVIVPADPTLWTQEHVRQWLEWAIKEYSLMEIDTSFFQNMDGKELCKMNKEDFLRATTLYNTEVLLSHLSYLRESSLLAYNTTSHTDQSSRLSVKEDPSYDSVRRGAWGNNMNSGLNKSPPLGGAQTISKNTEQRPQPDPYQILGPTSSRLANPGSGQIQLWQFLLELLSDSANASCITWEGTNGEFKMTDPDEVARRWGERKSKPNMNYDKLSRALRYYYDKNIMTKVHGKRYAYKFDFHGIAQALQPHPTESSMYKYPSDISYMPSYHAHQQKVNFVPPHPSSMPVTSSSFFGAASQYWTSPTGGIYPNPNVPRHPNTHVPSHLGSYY
How it was run: (§1)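 Pools were built from human transcription factors expressed in yeast as GST fusions, captured on glutathione beads and DNA-barcoded, along with a tag-only sample. Incubation with 200 nmole of a 16-mer random double-stranded DNA library lasted 30 min at room temperature in Tris/NaCl/DTT/glycerol buffer, and was followed by washing, 0.1% formaldehyde crosslinking, proximity ligation, PCR amplification and Illumina NextSeq500 sequencing. Binding signal is the quotient of each hexamer's read frequency for a factor and its frequency for the tag-only sample.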

ELK1 = target: T2, ELK1 (Homo sapiens, UniProt P19419 1-428)
T2 sequence: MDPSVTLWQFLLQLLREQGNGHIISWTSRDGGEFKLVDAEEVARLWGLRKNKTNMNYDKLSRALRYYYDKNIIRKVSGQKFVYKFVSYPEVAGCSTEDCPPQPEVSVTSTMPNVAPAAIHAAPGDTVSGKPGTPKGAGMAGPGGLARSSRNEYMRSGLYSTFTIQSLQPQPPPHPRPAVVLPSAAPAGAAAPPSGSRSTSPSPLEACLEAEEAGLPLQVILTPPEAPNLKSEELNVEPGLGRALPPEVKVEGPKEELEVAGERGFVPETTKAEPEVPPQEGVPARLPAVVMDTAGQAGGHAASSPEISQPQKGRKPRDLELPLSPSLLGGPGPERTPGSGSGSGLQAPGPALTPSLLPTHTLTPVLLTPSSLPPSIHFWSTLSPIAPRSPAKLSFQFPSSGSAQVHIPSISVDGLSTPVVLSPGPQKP
How it was run: as §1

GABPA = target: T3, GABPA (Homo sapiens, UniProt Q06546 1-454)
T3 sequence: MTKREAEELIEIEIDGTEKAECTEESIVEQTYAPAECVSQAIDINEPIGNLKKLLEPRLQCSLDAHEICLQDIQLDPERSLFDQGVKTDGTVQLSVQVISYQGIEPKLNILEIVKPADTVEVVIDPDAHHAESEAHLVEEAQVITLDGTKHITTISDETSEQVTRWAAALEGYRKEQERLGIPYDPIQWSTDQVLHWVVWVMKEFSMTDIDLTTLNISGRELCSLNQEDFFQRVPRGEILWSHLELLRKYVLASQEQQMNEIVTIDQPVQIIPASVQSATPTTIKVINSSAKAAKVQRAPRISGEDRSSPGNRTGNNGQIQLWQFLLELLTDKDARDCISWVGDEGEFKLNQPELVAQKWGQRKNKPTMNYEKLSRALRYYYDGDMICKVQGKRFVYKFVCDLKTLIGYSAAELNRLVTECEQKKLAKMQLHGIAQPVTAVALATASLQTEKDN
How it was run: as §1

ERG = target: T4, ERG (Homo sapiens, UniProt P11308 1-479)
T4 sequence: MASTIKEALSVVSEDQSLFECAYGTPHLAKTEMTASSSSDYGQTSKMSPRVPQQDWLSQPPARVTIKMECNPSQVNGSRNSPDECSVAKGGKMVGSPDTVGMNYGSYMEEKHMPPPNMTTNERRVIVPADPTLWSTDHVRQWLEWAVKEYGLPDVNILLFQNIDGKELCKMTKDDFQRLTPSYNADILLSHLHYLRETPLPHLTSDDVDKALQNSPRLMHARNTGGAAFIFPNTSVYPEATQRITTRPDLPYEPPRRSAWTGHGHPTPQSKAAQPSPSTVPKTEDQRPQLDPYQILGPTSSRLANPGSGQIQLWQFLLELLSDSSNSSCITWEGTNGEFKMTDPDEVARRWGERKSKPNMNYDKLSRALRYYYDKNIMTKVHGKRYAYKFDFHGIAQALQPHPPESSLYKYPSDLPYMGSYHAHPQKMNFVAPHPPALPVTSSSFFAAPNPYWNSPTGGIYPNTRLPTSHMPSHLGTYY
How it was run: as §1

ELF1 = ELF1 (Homo sapiens, UniProt P32519 1-619)
Chain of ELF1 (P32519 whole entry): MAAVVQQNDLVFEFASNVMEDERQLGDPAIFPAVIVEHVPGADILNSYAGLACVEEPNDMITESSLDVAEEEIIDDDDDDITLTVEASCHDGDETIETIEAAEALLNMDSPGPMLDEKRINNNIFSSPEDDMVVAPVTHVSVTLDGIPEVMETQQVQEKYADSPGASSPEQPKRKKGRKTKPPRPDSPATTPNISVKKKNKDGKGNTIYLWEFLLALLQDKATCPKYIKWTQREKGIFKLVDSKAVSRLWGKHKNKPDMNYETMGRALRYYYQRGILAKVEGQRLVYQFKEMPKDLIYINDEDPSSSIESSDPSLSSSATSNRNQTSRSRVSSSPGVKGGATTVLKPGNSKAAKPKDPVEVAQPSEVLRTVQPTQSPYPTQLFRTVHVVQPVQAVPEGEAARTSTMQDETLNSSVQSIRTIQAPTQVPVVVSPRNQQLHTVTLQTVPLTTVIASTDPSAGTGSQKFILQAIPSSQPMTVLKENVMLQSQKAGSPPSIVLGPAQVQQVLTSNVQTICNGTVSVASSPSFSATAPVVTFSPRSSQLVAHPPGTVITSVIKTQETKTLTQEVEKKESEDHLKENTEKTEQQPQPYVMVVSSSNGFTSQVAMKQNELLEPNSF
How it was run: as §1

EHF = target: T5, EHF (Homo sapiens, UniProt Q9NZC4 1-300)
T5 sequence: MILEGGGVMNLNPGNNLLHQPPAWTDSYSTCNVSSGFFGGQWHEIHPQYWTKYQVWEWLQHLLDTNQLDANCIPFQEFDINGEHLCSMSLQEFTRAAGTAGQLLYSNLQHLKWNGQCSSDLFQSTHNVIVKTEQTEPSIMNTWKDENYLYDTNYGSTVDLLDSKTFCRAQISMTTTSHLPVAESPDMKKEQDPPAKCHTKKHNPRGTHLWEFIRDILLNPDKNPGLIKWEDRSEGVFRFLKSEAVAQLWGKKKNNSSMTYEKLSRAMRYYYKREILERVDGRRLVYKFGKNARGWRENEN
How it was run: as §1

SPI1 = SPI1 (Homo sapiens, UniProt P17947 1-270)
How it was run: as §1

SPIB = SPIB (Homo sapiens, UniProt Q01892 1-262)
Chain of SPIB (Q01892 whole entry): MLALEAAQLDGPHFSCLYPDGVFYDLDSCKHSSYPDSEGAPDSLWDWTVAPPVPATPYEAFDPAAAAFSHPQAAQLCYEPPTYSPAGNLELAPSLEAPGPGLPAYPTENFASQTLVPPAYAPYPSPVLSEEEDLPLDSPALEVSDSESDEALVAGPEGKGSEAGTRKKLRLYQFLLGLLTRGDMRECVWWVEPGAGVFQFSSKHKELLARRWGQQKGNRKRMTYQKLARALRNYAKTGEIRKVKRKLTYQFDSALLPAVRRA
How it was run: as §1

ELK3 = target: T6, ELK3 (Homo sapiens, UniProt P41970 1-407)
T6 sequence: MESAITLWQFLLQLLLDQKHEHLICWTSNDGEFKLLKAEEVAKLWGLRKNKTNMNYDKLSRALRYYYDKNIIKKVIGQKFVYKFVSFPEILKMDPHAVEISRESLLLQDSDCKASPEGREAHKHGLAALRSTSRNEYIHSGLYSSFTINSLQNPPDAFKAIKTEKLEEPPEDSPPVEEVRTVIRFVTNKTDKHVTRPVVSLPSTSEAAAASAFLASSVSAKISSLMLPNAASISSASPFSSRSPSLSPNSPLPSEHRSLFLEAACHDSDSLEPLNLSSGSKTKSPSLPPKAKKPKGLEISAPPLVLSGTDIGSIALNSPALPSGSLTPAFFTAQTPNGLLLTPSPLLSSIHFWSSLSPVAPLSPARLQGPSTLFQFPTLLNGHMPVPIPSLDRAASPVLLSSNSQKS
How it was run: as §1

Q: Which results are given for CCTCAA?
A: binding signal (FLI1): 1.47 fold enrichment (6-mer frequency, TF over GST control); binding signal (ELK1): 1.32 fold enrichment (6-mer frequency, TF over GST control); binding signal (GABPA): 1.46 fold enrichment (6-mer frequency, TF over GST control); binding signal (ERG): 1.26 fold enrichment (6-mer frequency, TF over GST control); binding signal (ELF1): 1.32 fold enrichment (6-mer frequency, TF over GST control); binding signal (EHF): 1.39 fold enrichment (6-mer frequency, TF over GST control); binding signal (SPI1): 1.55 fold enrichment (6-mer frequency, TF over GST control); binding signal (SPIB): 1.42 fold enrichment (6-mer frequency, TF over GST control); binding signal (ELK3): 1.44 fold enrichment (6-mer frequency, TF over GST control)
